Source: PubChem BioAssay
FBPA Giardia inh = inhibitors of Giardia lamblia fructose-1,6-bisphosphate aldolase; actives 0.71% (n = 290,000); A8B2U2; Potency, µM (top dose mostly 59.6 µM), most hits filed as inhibitors; purified Giardia FBPA; note: nearly all actives have a fitted effect of over 55% in size
Target sequence (A8B2U2 whole entry, looked up): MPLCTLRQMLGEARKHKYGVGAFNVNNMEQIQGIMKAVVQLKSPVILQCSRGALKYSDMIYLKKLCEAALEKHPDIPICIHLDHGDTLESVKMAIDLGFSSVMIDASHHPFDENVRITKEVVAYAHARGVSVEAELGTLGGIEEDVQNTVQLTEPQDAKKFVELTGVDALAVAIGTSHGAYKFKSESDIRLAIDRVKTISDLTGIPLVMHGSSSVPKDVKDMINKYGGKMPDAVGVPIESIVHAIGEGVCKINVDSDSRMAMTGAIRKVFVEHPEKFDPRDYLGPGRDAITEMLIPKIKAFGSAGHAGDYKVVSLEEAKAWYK
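40 nM FBPA preincubated 10 min at RT with compound (up to 57.5 uM final), then substrate plus GAPDH/TPI/NAD/arsenate coupling and diaphorase/resazurin added. Fluorescence read after 20 min at RT, 525/598 nm.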
HCMV inh = inhibitors of human cytomegalovirus; HFF cells, HCMV-luciferase reporter, 72 h; stronger effect = lower value; activity change, negative = inhibition, % at 57.5 µM; actives 4.5% (n = 410,000); AID 1259415; in the data active = activity change below about -60%; inconclusive = no clear call, values can overlap the other calls; inactive = above about -39%
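Luciferase read-out from HCMV-luciferase-infected HFFs (MOI 1 PFU/cell) 72 h post infection at 37C; compounds added after 16 h cell attachment; activity normalized between buffer-only basal and Salinomycin (10uM) inhibitor controls.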
Marburg entry inh = blocks Marburg virus binding to or entry into cells; Marburg virus pseudotyped entry inhibition, cell reporter; Potency, µM (titrated, usually from 37.8 µM), hits mostly inhibitors; actives 1.8% (n = 300,000); calls by dose curve; tested in HEK293 cells
FMDV inh = blocks foot and mouth disease virus; FMDV antiviral cell-based qHTS; Potency, µM (titrated, usually from 57.9 µM), hits mostly inhibitors; actives 1.2% (n = 410,000); calls by dose curve; tested in HEK293T cells; note: read-out not given here; nearly all actives have a fitted effect of over 45% in size
HCV inh = HCV inhibition; Huh7.5.1 HCVcc-Cre infection, luciferase reporter, 44 h; Potency, µM (top dose mostly 41.8 µM), actives largely listed as inhibitors; AID 651820; actives 3.4% (n = 340,000)
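A cell-based infection assay in which seeded cells (1,000 per well) receive test compound after 4 h, are inoculated with HCVcc-Cre at approximately 0.5 moi, and are incubated 44 h before luminescence detection.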
Lassa entry inh = inhibitors of Lassa virus binding or cell entry; Lassa virus pseudotype entry inhibition, cell reporter; Potency, µM (top dose mostly 37.9 µM), usual class: inhibitors; actives 1.2% (n = 300,000); AID 540256; calls by dose curve; tested in HEK293 cells; note: nearly all actives have a fitted effect of over 50% in size
Numbers stand for hits; - = inactive; ? = inconclusive; . = not tested or not shown. This is a sample that favours compounds with a hit; in the whole collection about 8.3% have one here. Unless noted, calls come from the whole dose curve; as a rule, active = well fitted curve in the direction sought with a large enough effect; inconclusive = small, poorly fitted or top-dose-only effect, or another doubt; inactive = no such curve, though single readings can be large; an effect the other way counts as inactive or inconclusive.

SMILES	FBPA Giardia inh	HCMV inh	Marburg entry inh	FMDV inh	HCV inh	Lassa entry inh
Cc1ccc(CCN2CC(C(=O)NC(C)C)CC2=O)cc1 (centres undefined)	-	-61	-	-	-	-
O=C(C#Cc1ccccc1)c1ccccc1	.	-84.0	.	?	.	.
CCC1=C(OC(=O)N(CC)CC)N2C(=O)OC(=NCc3ccccc3)[C@]2(C)[C@H]2C1=CC[C@H]1C(=O)N(CC(=O)OC)C(=O)[C@H]12	-	-62	.	-	-	.
Fc1ccc(CSc2ccc3nnc(-c4cccnc4)n3n2)cc1	-	-	-	?	?	12.6µM
COc1ccc(CCNC(=O)Cn2nc(-c3ccc(Cl)cc3)ccc2=O)cc1OC	.	?	.	-	.	-
O=C(Nc1ccccc1)Nc1cc([N+](=O)[O-])ccc1F	-	?	-	-	-	?
O=S(=O)(c1ccccc1)n1nc(-c2ccco2)nc1NCc1ccccc1	.	-	?	-	.	-
CCc1cc2c(=O)c(-c3nc4ccccc4[nH]3)coc2c(CN2CCCCC2C)c1O (centres undefined)	-	-	.	?	?	.
COCC(=O)N1C[C@H]2CON(C)[C@H]2C[C@H]1c1cccc(-c2cc(Cl)cc(Cl)c2)c1	.	-	.	.	.	.
COc1cc(NC(=O)c2ccccc2Cl)c2ncccc2c1	-	-	.	-	10µM	.
CC(=O)c1cccc(NC(=O)Nc2ccccc2)c1	-	-	?	-	-	-
COc1cc(C(C)=O)ccc1OCCCN1CCC(c2noc3cc(F)ccc23)CC1	.	-	.	.	.	.
c1cc(CN2CCCNCCNCCCNCC2)ccc1CN1CCCNCCNCCCNCC1	-	.	.	.	.	.
Cc1cc(C)c(C)c(S(=O)(=O)NCC(=O)NCC2CCCCC2)c1C	-	-61.6	?	-	-	-
CCc1ccccc1NC(=O)CN(c1ccccc1)S(=O)(=O)c1ccsc1C(=O)OC	.	-	.	-	.	?
O=c1cc(C(F)(F)F)[nH]c2ccc(C(F)(F)F)cc12	-	-97.4	?	?	?	?
C=CCn1c(SCC(=O)NC2CCCC2)nc2c([nH]c3ccccc32)c1=O	.	-90	-	-	-	-
Cc1c(C)c2c(OCC(=O)NCC(C)C)cc3c(c2oc1=O)CCC(C)(C)O3	-	-	.	17.8µM	?	.
COc1ccccc1C(=O)Nc1ccc2nc(N3CCC(C)CC3)cc(C)c2c1	.	?	-	-	.	?
CCC(C)NCC(=O)Nc1ccc(-c2nc3cc(NC(=O)CNC(C)CC)ccc3o2)cc1 (centres undefined)	-	-84	?	-	-	?
CCc1cc(C(=O)NCC2Cc3cccc(-c4ccc(C(=O)OC)cn4)c3O2)no1 (centres undefined)	.	.	.	-	.	.
N#Cc1nc(Cc2cccc3ccccc23)oc1NCCN1CCCCC1	-	-	-	-	11µM	-
Cc1ccc(Cn2c(SCc3ccc(C(=O)NC4CCCCC4)cc3)nc3ccncc32)cc1	.	?	-	?	.	.
COc1ccccc1OCCNC(=O)c1cc(C2CC2)nc2c1cnn2C(C)C	.	-	-	?	1.3µM	-
Cc1ccc2c(=O)c3cccc(CC(=O)O)c3oc2c1C	-	.	.	.	.	.
SMILES	FBPA Giardia inh	HCMV inh	Marburg entry inh	FMDV inh	HCV inh	Lassa entry inh
COc1ccc(C(CNc2ccc(S(=O)(=O)N3CCN(C)CC3)cc2[N+](=O)[O-])N(C)C)cc1 (centres undefined)	.	-	?	-	10µM	-
COCC(=O)Nc1cc(C(=O)N2CCc3c([nH]c4ccccc34)C2)cc2nc(-c3ccccc3)n(C)c12	.	.	.	-	.	.
C=C1c2cccc(C(F)(F)F)c2O[C@H](C(=O)OCC)[C@@H]1CCCCCC	-	.	.	.	.	.
CCCOc1cccc(-c2cc(C(=O)N/N=C/c3cccnc3)c3ccccc3n2)c1	.	-83.2	?	?	-	?
CN1OC[C@@H]2CN3C(=O)N(c4cccc5ccccc45)c4ccccc4[C@@H]3C[C@@H]21	.	-102	.	-	.	.
O=C(Nc1ccc(N2CCN(c3ncccc3C(F)(F)F)CC2)nc1)c1cccs1	-	-86	13µM	13µM	11µM	11µM
C=CCSc1nc2c(C(=O)OCC)nnn2c2ccccc12	-	-	-	?	?	?
CN(C)S(=O)(=O)c1cccc(NC(=O)CN2C(=O)NC(Cc3c[nH]c4ccccc34)C2=O)c1 (centres undefined)	-	-	-	-	1.6µM	-
CCOc1ccc(-c2oc3ccccc3c(=O)c2O)cc1OCC	.	-65	-	-	.	?
CCCCOC(=O)c1ccc(Nc2nc3ccccc3c3nnc(C)n23)cc1	.	-	.	-	.	-
CC1=CC(C)(C)N(C(=O)CSc2nnc(N)s2)c2cc(C)c(C)cc21	-	-	-	-	?	-
Cc1cc(C(=O)CSc2nnc(-c3cccs3)o2)c(C)n1-c1ccccc1	?	-	?	11.2µM	8.91µM	-
Cc1[nH][nH]c(=O)c1C(c1c(C)[nH][nH]c1=O)c1cn(Cc2cccc3ccccc23)c2ccccc12	?	-	?	?	-	?
N#Cc1cccc(NC(=O)C2CCN(S(=O)(=O)c3ccc4[nH]c(=O)ccc4c3)CC2)c1	.	-	.	-	.	?
COc1cccc(N2CC(NC(=O)c3ccc4c(c3)OCO4)CC2=O)c1 (centres undefined)	.	-	.	-	.	-
Cc1ccc2nc(/N=C(\N)NC(=O)N3c4ccccc4Sc4ccccc43)nc(C)c2c1	-	-65	-	-	?	-
CCN(c1ccccc1)S(=O)(=O)c1cc(C(=O)Nc2cccc(Cl)c2)ccc1F	-	-95	?	20µM	?	13µM
COc1ccc(C2=Nn3c(nnc3-c3ccc(OC)c(OC)c3)SC2)cc1	-	.	.	.	.	.
C=CCSc1nc2ccccc2n1C(=O)/C=C/c1ccc(OC)c(OC)c1	-	-102.7	?	?	?	8.2µM
O=C(C[n+]1cc(-c2ccccc2)n2c1CCC2)Nc1nc(-c2ccc(F)cc2)cs1	-	-	?	-	0.71µM	-
Cc1oc(-c2ccc(Cl)cc2)nc1CS(=O)CC(=O)N1CCN(c2cccc(C(F)(F)F)c2)CC1 (centres undefined)	.	?	.	32µM	.	-
O=c1c2cc3c(cc2[nH]c(=S)n1C1CCN(Cc2ccccc2)CC1)OCO3	-	-	?	-	13µM	-
CN(C)c1ccc(CNC(=O)Cn2c(=O)oc3cc(S(=O)(=O)N4CCCCCC4)ccc32)cc1	.	-	.	?	.	?
CCN(Cc1ccccc1)S(=O)(=O)c1cc(C(=O)Nc2cc(Cl)cc(Cl)c2)ccc1F	.	-97	.	?	.	?
CCCC(=O)N1CCN(c2ccc(NC(=O)c3cc4ccccc4o3)cc2Cl)CC1	9.98µM	-102.5	?	4.47µM	2.24µM	15.8µM
SMILES	FBPA Giardia inh	HCMV inh	Marburg entry inh	FMDV inh	HCV inh	Lassa entry inh
COc1ccc(-c2nc3cc(C(C)C)ccc3o2)cc1NC(=O)COc1ccc(C)cc1C	.	-	-	-	.	-
Cn1cccc1/C=N/n1c(-c2ccc(C(C)(C)C)cc2)n[nH]c1=S	.	?	?	-	?	10µM
Cc1cc(N2CC(C)OC(C)C2)nc2ccccc12 (centres undefined)	-	-80	-	-	?	-
O=C(CSc1ccccc1)NCC1(N2CCOCC2)CCCCC1	.	-77	-	-	-	-
Cc1ccc2oc(-c3ccc(NC(=O)CC(C)C)cc3)nc2c1	-	-	?	-	-	-
CCOC(=O)c1c(C2CC2)csc1NC(=O)COC(=O)c1ccc[n+]([O-])c1	-	-	-	-	?	-
